Laboratory results from the supplement of paper PMC4022240.
± gives the standard deviation.

Legend:
Test in all cases: peptide microarray binding signal (635 nm), min-max normalized on array (fraction of array maximum); higher = stronger binding
Settings in all cases: peptide region: H3 20-32
[1] = biological target: T1, HaloTag-ATRX ADD domain (163-292)
T1 chain: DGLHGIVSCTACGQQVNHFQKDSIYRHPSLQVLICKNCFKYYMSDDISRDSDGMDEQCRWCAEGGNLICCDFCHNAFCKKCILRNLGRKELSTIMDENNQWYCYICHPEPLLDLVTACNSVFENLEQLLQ
Outline: (§1)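 Within each library, mean intensities of triplicate spots were min-max scaled to give the binding signal. The spots were histone 13-mer peptide–cellulose conjugates on nitrocellulose with a Cy3 tracer, blocked overnight at 4°C. They were then probed for 1 h at 4°C using biotin-labelled HaloTag reader fusions (10 nM to 1 μM) with streptavidin-Alexa Fluor 647 or rabbit histone antibodies (1:10,000 to 1:2,000) with anti-rabbit Alexa 647, and scanned at 635 nm for signal and 532 nm for misprints on an Axon GenePix 4000B.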

[2] = biological target: HaloTag-ING2 PHD (mouse Ing2 200-280)
Outline: as §1

[3] = biological target: anti-H3K4me3 antibody ab8580
Outline: as §1

[4] = biological target: anti-H3K9me3 antibody ab8898
Outline: as §1

[5] = peptide modifications: H3R26cit, binder concentration: 1:2,000 dilution
[6] = peptide modifications: H3R26cit, binder concentration: 1:10,000 dilution
[7] = peptide modifications: H3R26me1, binder concentration: 1:2,000 dilution
[8] = peptide modifications: H3R26me1, binder concentration: 1:10,000 dilution
[9] = peptide modifications: H3R26cit H3K27me3, binder concentration: 1:2,000 dilution
[10] = peptide modifications: H3R26cit H3K27me3, binder concentration: 1:10,000 dilution
[11] = peptide modifications: H3R26me2s, binder concentration: 1:2,000 dilution
[12] = peptide modifications: H3R26me2s, binder concentration: 1:10,000 dilution
[13] = peptide modifications: H3R26me2a H3K27me1, binder concentration: 1:2,000 dilution
[14] = peptide modifications: H3R26me2a H3K27me1, binder concentration: 1:10,000 dilution
[15] = peptide modifications: H3R26me1 H3K27ac, binder concentration: 1:2,000 dilution
[16] = peptide modifications: H3R26me1 H3K27ac, binder concentration: 1:10,000 dilution
[17] = peptide modifications: H3R26me1 H3K27me2, binder concentration: 1:2,000 dilution
[18] = peptide modifications: H3R26me1 H3K27me2, binder concentration: 1:10,000 dilution
[19] = peptide modifications: H3R26me2a H3K27ac, binder concentration: 1:2,000 dilution
[20] = peptide modifications: H3R26me2a H3K27ac, binder concentration: 1:10,000 dilution
[21] = peptide modifications: H3R26me2s H3K27me2, binder concentration: 1:2,000 dilution
[22] = peptide modifications: H3R26me2s H3K27me2, binder concentration: 1:10,000 dilution
[23] = peptide modifications: H3R26me2s H3K27me1, binder concentration: 1:2,000 dilution
[24] = peptide modifications: H3R26me2s H3K27me1, binder concentration: 1:10,000 dilution

## LATKAARKSAPAT [H3 20-32 L A T K A A Rcit K S A P A T]
[1]; peptide modifications: H3R26cit, binder concentration: 50 nM
  peptide microarray binding signal: 0.00411 ± 8.3e-05
[1]; peptide modifications: H3R26cit, binder concentration: 500 nM
  peptide microarray binding signal: 0.00633 ± 0.00025
[2]; peptide modifications: H3R26cit, binder concentration: 10 nM
  peptide microarray binding signal: 0.00824 ± 0.00018
[2]; peptide modifications: H3R26cit, binder concentration: 100 nM
  peptide microarray binding signal: 0.0125 ± 0.00034
[3]; [5]
  peptide microarray binding signal: 0.00296 ± 0.00035
[3]; [6]
  peptide microarray binding signal: 0.00285 ± 6.5e-05
[4]; [5]
  peptide microarray binding signal: 0.00168 ± 3.3e-05
[4]; [6]
  peptide microarray binding signal: 0.00138 ± 1.4e-05

## LATKAARKSAPAT [H3 20-32 L A T K A A Rme K S A P A T]
[1]; peptide modifications: H3R26me1, binder concentration: 50 nM
  peptide microarray binding signal: 0.00408 ± 8.9e-05
[1]; peptide modifications: H3R26me1, binder concentration: 500 nM
  peptide microarray binding signal: 0.006381 ± 3.8e-05
[2]; peptide modifications: H3R26me1, binder concentration: 10 nM
  peptide microarray binding signal: 0.00824 ± 0.00019
[2]; peptide modifications: H3R26me1, binder concentration: 100 nM
  peptide microarray binding signal: 0.0116 ± 0.00028
[3]; [7]
  peptide microarray binding signal: 0.00342 ± 0.0002
[3]; [8]
  peptide microarray binding signal: 0.00325 ± 0.00018
[4]; [7]
  peptide microarray binding signal: 0.00187 ± 4.7e-05
[4]; [8]
  peptide microarray binding signal: 0.00161 ± 3.1e-05

## LATKAARKSAPAT [H3 20-32 L A T K A A Rcit Kme3 S A P A T]
[1]; peptide modifications: H3R26cit H3K27me3, binder concentration: 50 nM
  peptide microarray binding signal: 0.00564 ± 0.00031
[1]; peptide modifications: H3R26cit H3K27me3, binder concentration: 500 nM
  peptide microarray binding signal: 0.00676 ± 0.00027
[2]; peptide modifications: H3R26cit H3K27me3, binder concentration: 10 nM
  peptide microarray binding signal: 0.0135 ± 0.00085
[2]; peptide modifications: H3R26cit H3K27me3, binder concentration: 100 nM
  peptide microarray binding signal: 0.0188 ± 0.00063
[3]; [9]
  peptide microarray binding signal: 0.0286 ± 0.0025
[3]; [10]
  peptide microarray binding signal: 0.0204 ± 0.00089
[4]; [9]
  peptide microarray binding signal: 0.0791 ± 0.0015
[4]; [10]
  peptide microarray binding signal: 0.05 ± 0.006

## LATKAARKSAPAT [H3 20-32 L A T K A A Rme2s K S A P A T]
[1]; peptide modifications: H3R26me2s, binder concentration: 50 nM
  peptide microarray binding signal: 0.00668 ± 0.00025
[1]; peptide modifications: H3R26me2s, binder concentration: 500 nM
  peptide microarray binding signal: 0.01295 ± 0.0001
[2]; peptide modifications: H3R26me2s, binder concentration: 10 nM
  peptide microarray binding signal: 0.0106 ± 0.00025
[2]; peptide modifications: H3R26me2s, binder concentration: 100 nM
  peptide microarray binding signal: 0.0116 ± 0.00039
[3]; [11]
  peptide microarray binding signal: 0.00451 ± 0.00012
[3]; [12]
  peptide microarray binding signal: 0.00479 ± 0.00014
[4]; [11]
  peptide microarray binding signal: 0.0047 ± 0.00025
[4]; [12]
  peptide microarray binding signal: 0.00329 ± 9.9e-05

## LATKAARKSAPAT [H3 20-32 L A T K A A Rme2a Kme S A P A T]
[1]; peptide modifications: H3R26me2a H3K27me1, binder concentration: 50 nM
  peptide microarray binding signal: 0.00489 ± 1.8e-05
[1]; peptide modifications: H3R26me2a H3K27me1, binder concentration: 500 nM
  peptide microarray binding signal: 0.00571 ± 0.00016
[2]; peptide modifications: H3R26me2a H3K27me1, binder concentration: 10 nM
  peptide microarray binding signal: 0.0113
[2]; peptide modifications: H3R26me2a H3K27me1, binder concentration: 100 nM
  peptide microarray binding signal: 0.0169 ± 0.00094
[3]; [13]
  peptide microarray binding signal: 0.00704 ± 0.00042
[3]; [14]
  peptide microarray binding signal: 0.00879 ± 0.00091
[4]; [13]
  peptide microarray binding signal: 0.00356 ± 0.00021
[4]; [14]
  peptide microarray binding signal: 0.00236 ± 3.7e-05

## LATKAARKSAPAT [H3 20-32 L A T K A A Rme Kac S A P A T]
[1]; peptide modifications: H3R26me1 H3K27ac, binder concentration: 50 nM
  peptide microarray binding signal: 0.00429 ± 0.00036
[1]; peptide modifications: H3R26me1 H3K27ac, binder concentration: 500 nM
  peptide microarray binding signal: 0.0144 ± 0.0011
[2]; peptide modifications: H3R26me1 H3K27ac, binder concentration: 10 nM
  peptide microarray binding signal: 0.0271 ± 0.0026
[2]; peptide modifications: H3R26me1 H3K27ac, binder concentration: 100 nM
  peptide microarray binding signal: 0.0327 ± 0.0033
[3]; [15]
  peptide microarray binding signal: 0.00627 ± 0.0032
[3]; [16]
  peptide microarray binding signal: 0.00987 ± 0.00026
[4]; [15]
  peptide microarray binding signal: 0.0058 ± 0.00049
[4]; [16]
  peptide microarray binding signal: 0.00306 ± 0.00012

## LATKAARKSAPAT [H3 20-32 L A T K A A Rme Kme2 S A P A T]
[1]; peptide modifications: H3R26me1 H3K27me2, binder concentration: 50 nM
  peptide microarray binding signal: 0.00392 ± 0.00013
[1]; peptide modifications: H3R26me1 H3K27me2, binder concentration: 500 nM
  peptide microarray binding signal: 0.002619 ± 2.1e-05
[2]; peptide modifications: H3R26me1 H3K27me2, binder concentration: 10 nM
  peptide microarray binding signal: 0.00483 ± 0.00013
[2]; peptide modifications: H3R26me1 H3K27me2, binder concentration: 100 nM
  peptide microarray binding signal: 0.00517 ± 7.1e-05
[3]; [17]
  peptide microarray binding signal: 0.00176
[3]; [18]
  peptide microarray binding signal: 0.00194
[4]; [17]
  peptide microarray binding signal: 0.00106 ± 2.2e-05
[4]; [18]
  peptide microarray binding signal: 0.001211 ± 1.2e-05

## LATKAARKSAPAT [H3 20-32 L A T K A A Rme2a Kac S A P A T]
[1]; peptide modifications: H3R26me2a H3K27ac, binder concentration: 50 nM
  peptide microarray binding signal: 0.00467 ± 0.00027
[1]; peptide modifications: H3R26me2a H3K27ac, binder concentration: 500 nM
  peptide microarray binding signal: 0.0126 ± 0.0011
[2]; peptide modifications: H3R26me2a H3K27ac, binder concentration: 10 nM
  peptide microarray binding signal: 0.0197 ± 0.0013
[2]; peptide modifications: H3R26me2a H3K27ac, binder concentration: 100 nM
  peptide microarray binding signal: 0.0246 ± 0.0016
[3]; [19]
  peptide microarray binding signal: 0.00936 ± 0.0018
[3]; [20]
  peptide microarray binding signal: 0.0107 ± 0.00049
[4]; [19]
  peptide microarray binding signal: 0.00763 ± 0.0006
[4]; [20]
  peptide microarray binding signal: 0.00565 ± 0.00056

## LATKAARKSAPAT [H3 20-32 L A T K A A Rme2s Kme2 S A P A T]
[1]; peptide modifications: H3R26me2s H3K27me2, binder concentration: 50 nM
  peptide microarray binding signal: 0.00351 ± 3.8e-05
[1]; peptide modifications: H3R26me2s H3K27me2, binder concentration: 500 nM
  peptide microarray binding signal: 0.00129 ± 2.1e-05
[2]; peptide modifications: H3R26me2s H3K27me2, binder concentration: 10 nM
  peptide microarray binding signal: 0.003342 ± 1.8e-05
[2]; peptide modifications: H3R26me2s H3K27me2, binder concentration: 100 nM
  peptide microarray binding signal: 0.00312 ± 7.5e-05
[3]; [21]
  peptide microarray binding signal: 0.00128 ± 2e-05
[3]; [22]
  peptide microarray binding signal: 0.00114 ± 2.3e-05
[4]; [21]
  peptide microarray binding signal: 0.000725 ± 1.1e-05
[4]; [22]
  peptide microarray binding signal: 0.000865 ± 9e-06

## LATKAARKSAPAT [H3 20-32 L A T K A A Rme2s Kme S A P A T]
[1]; peptide modifications: H3R26me2s H3K27me1, binder concentration: 50 nM
  peptide microarray binding signal: 0.00511 ± 6.7e-05
[1]; peptide modifications: H3R26me2s H3K27me1, binder concentration: 500 nM
  peptide microarray binding signal: 0.00771 ± 0.00038
[2]; peptide modifications: H3R26me2s H3K27me1, binder concentration: 10 nM
  peptide microarray binding signal: 0.0191 ± 0.00015
[2]; peptide modifications: H3R26me2s H3K27me1, binder concentration: 100 nM
  peptide microarray binding signal: 0.02409 ± 0.00015
[3]; [23]
  peptide microarray binding signal: 0.00608 ± 0.0005
[3]; [24]
  peptide microarray binding signal: 0.00845 ± 0.00053
[4]; [23]
  peptide microarray binding signal: 0.00384 ± 0.00014
[4]; [24]
  peptide microarray binding signal: 0.00283 ± 4.9e-05
